Inconclusive results are not listed. Active and inactive are the calls of the source. Unless noted, calls come from the whole dose curve; as a rule, active = well fitted curve in the direction sought with a large enough effect; inconclusive = small, poorly fitted or top-dose-only effect, or another doubt; inactive = no such curve, though single readings can be large; an effect the other way counts as inactive or inconclusive.
Tests used:
[1] = Validation screen for inhibitors of Lassa infection (AID 463096; calls by dose curve)
[2] = qHTS Assay for Identification of Small Molecule Inducers of Hypoxia Response (AID 2120; active = well fitted curve in the direction sought with a large enough effect in the signal ratio, with a control signal flat, not every such curve was filed as active; the % refers to the signal ratio)
Procedure, shortened: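 Reporter induction read as the CCF4 blue/green (460nm/530nm) emission ratio after 2.5 h dye loading at room temperature. ME-180 HRE-beta-lactamase cells received titrated compounds for 17 h at 37 degrees Celsius; AC50 values derived.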

[3] = target: Ferritin light chain (Equus caballus) (UniProt P02791); assay: qHTS Validation Assay for Identification of Novel General Anesthetics (AID 2323)
Sequence of Ferritin light chain (Equus caballus) (P02791 2-175 limits assumed): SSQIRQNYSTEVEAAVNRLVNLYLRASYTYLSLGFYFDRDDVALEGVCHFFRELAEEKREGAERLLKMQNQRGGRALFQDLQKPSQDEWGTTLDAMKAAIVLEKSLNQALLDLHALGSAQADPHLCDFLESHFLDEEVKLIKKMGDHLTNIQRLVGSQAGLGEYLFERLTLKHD
Procedure, shortened: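 Horse-spleen apoferritin (10 uM) in PBS with 50% saturated 1-aminoanthracene; compounds pin-transferred, 10 min at room temperature. Fluorescence read at 380/535 nm, normalized to free 1-AMA and 1-AMA/apoferritin values; four-parameter Hill fit.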

[4] = target: ATP-dependent DNA helicase Q1 (Homo sapiens) (UniProt P46063); assay: qHTS Validation Assay for Inhibitors of RecQ-Like Dna Helicase 1 (RECQ1) (AID 2353)
Sequence of ATP-dependent DNA helicase Q1 (Homo sapiens) (P46063 whole entry, looked up): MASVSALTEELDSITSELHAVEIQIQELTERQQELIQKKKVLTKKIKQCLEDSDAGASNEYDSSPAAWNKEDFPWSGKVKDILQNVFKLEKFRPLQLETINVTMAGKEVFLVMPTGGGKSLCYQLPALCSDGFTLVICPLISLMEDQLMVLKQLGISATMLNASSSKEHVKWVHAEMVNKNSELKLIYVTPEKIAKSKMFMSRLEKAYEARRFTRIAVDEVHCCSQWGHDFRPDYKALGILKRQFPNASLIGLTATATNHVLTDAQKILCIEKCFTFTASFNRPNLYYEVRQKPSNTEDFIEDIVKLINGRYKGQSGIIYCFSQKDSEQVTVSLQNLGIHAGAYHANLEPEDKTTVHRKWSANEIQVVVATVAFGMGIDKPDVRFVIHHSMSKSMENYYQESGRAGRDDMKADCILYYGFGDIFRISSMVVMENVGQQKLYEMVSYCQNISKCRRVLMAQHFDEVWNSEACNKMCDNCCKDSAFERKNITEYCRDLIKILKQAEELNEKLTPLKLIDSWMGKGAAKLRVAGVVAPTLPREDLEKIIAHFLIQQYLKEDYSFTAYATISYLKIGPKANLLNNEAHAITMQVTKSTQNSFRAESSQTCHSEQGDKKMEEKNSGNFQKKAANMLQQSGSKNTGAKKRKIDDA
Procedure, shortened: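 RECQ1T1 50 nM; forked duplex (20 bp + 30-nt ss tails) 200 nM, ATP 2 mM final; pH 8.0, 2 mM MgCl2, 2.5 ug/ml poly(dI-dC); 15 min compound preincubation; discontinuous kinetic read over 2 h at RT.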

[5] = Cytometric Cell-Based qHTS for Inhibitors of the mTORC1 Signaling Pathway in MEF (Tsc2-/-, p53-/-) Cells (AID 2660);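 note: Tsc2 and p53 null MEFs carrying empty vector with compound for 24 h; percent of cells above a phospho-rpS6 to PI ratio cutoff in each well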
Procedure, shortened: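 Readout: Alexa-488 phospho-rpS6 (Ser235/236) intensity divided by PI intensity, thresholded against 7.5 nM rapamycin wells and reported as % positive cells. PI cell count served as the viability measure. Compound exposure was 24 hrs at 37 degree Celsius.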

[6] = High Content Imaging Cell-Based qHTS for Inhibitors of the mTORC1 Signaling Pathway in MEF (Tsc2-/-, p53-/-) Cells (AID 2666); conditions: at 38.3 µM (top of the series);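 note: percent of cells scored positive for phospho-rpS6 Ser235/236 immunostaining by imaging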
Procedure, shortened: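 MEF Tsc2-/- p53-/- (empty vector), DMEM/10% FBS; cpd 24 h 37 °C; PFA fix, Alexa-488 p-rpS6 S235/236 Ab, Hoechst; imaged; rapamycin-defined inhibition; % positive cells/well.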

[7] = High Content Imaging Cell-Based qHTS for Inhibitors of the mTORC1 Signaling Pathway in MEF Cells (AID 2667);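 note: Tsc2-/- p53-/- MEFs stably re-expressing wild-type Tsc2 exposed 24 h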
Procedure, shortened: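 Read-out is the share of phospho-rpS6-positive cells per well, from Hoechst-normalized Alexa-488 Ser235/236 staining imaged on IN Cell. Cells: WT Tsc2-expressing Tsc2-/-, p53-/- MEFs exposed to compound for 24 hrs.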

[8] = Cytometry Cell-Based qHTS for Inhibitors of the mTORC1 Signaling Pathway in MEF cells (AID 2668);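 note: Tsc2-/- p53-/- mouse embryonic fibroblasts stably re-expressing wild-type Tsc2; percent cells positive for phospho-rpS6 Ser235/236 relative to propidium iodide stain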
Procedure, shortened: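 MEFs (Tsc2-/-, p53-/- stably expressing WT Tsc2) treated 24 h at 37 degree Celsius, fixed, stained with Alexa-488 anti-phospho-rpS6 Ser235/236 and propidium iodide; Acumen laser scanning. Reported as % positive cells, phospho-S6 normalized to PI.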

[9] = Validation screen for small molecules that induce DNA re-replication in MCF 10A normal breast cells (AID 463097); note: nearly all actives have a fitted effect of over 60% in size
Procedure, shortened: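 MCF 10A cells exposed to compound 48 hr at 37 C, 5% CO2, then Hoechst-stained 40 min. Laser-scanning imaging of nuclear DNA content (405 nm ex, 500-530 nm em); re-replication scored as rise in nuclei with elevated fluorescence intensity.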

[10] = target: RecQ-like DNA helicase BLM (Homo sapiens) (UniProt P54132); assay: qHTS Validation Assay for Inhibitors of Bloom's syndrome helicase (BLM) (AID 2364)
Sequence of RecQ-like DNA helicase BLM (Homo sapiens) (P54132 whole entry, looked up): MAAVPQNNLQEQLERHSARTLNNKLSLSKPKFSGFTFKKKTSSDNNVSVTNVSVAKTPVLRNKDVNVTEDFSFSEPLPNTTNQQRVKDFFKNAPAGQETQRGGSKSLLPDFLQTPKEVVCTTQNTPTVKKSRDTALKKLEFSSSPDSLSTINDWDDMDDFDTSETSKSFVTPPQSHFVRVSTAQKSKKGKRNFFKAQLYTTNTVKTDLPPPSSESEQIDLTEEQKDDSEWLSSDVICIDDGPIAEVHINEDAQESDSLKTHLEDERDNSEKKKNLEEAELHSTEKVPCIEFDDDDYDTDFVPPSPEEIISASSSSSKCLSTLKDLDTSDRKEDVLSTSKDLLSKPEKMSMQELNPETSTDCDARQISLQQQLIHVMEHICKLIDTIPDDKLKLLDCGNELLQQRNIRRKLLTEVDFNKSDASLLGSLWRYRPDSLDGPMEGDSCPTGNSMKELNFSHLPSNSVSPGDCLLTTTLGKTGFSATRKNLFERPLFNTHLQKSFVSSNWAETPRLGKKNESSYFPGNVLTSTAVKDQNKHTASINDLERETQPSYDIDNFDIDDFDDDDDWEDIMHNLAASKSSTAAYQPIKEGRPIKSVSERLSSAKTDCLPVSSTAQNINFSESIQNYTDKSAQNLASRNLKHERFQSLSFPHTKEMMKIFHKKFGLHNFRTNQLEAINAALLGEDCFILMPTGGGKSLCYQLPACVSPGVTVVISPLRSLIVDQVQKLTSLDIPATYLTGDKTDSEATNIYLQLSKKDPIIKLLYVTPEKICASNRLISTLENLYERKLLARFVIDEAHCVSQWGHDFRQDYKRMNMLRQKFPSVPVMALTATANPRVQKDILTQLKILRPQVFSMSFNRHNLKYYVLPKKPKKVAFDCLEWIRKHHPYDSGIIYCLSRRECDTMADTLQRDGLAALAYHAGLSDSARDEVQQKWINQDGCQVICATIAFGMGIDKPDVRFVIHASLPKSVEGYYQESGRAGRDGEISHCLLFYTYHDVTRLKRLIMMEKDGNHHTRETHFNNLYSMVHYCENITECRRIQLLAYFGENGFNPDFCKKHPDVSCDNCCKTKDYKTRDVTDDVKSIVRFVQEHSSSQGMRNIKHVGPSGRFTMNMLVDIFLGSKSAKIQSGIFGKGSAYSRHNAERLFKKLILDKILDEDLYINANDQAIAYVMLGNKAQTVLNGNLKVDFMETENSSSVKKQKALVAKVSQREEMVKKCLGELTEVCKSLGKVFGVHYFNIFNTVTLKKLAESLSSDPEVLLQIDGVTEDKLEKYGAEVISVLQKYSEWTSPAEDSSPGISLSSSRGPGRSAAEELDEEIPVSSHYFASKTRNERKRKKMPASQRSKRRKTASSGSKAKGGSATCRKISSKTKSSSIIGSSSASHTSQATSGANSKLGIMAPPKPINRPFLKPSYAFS
Procedure, shortened: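 50 nM BLM preincubated 15 min at room temperature with compound in pH 8.0 Tris buffer containing 2.5 ug/ml poly(dI-dC); started with 200 nM TAMRA/BHQ-2 forked duplex and 2 mM ATP (final). Unwinding read as TAMRA fluorescence increase, two reads 2 h apart.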

Measured: Potency

C[N+](C)(C)CCOC(N)=O
inactive: [1]

O=C(O)CCCc1ccc(N(CCCl)CCCl)cc1
not listed: [9] | [10]
inactive: all other assays above

CC(C)(C)NCC(O)c1ccccc1Cl (configuration not stated)
not listed: [2] | [10]
inactive: all other assays above

O=C(O)CN(CCN(CC(=O)O)CC(=O)O)CCN(CC(=O)O)CC(=O)O
inactive: [1]

COP(=S)(OC)Oc1ccc(SC)c(C)c1
inactive: [2]

C[C@]1(O)CC[C@H]2[C@@H]3CCC4=CC(=O)CC[C@]4(C)[C@@]3(F)[C@@H](O)C[C@@]21C
inactive: [2]

CC(C)NC(C)C
inactive: [2]

CCN1CCC[C@H]1CNC(=O)c1cc(S(N)(=O)=O)ccc1OC
inactive: [1]

COC(=O)C(c1ccccc1)C1CCCCN1 (configuration not stated)
inactive: [2]

Oc1ccc(Cl)cc1
inactive: [2]

CCC1(c2ccc(N)cc2)CCC(=O)NC1=O (configuration not stated)
not listed: [2]
inactive: all other assays above

CC(C)c1cccc(C(C)C)c1O
not listed: [2] | [3] | [10]
inactive: all other assays above

CC(NC(C)(C)C)C(=O)c1cccc(Cl)c1 (configuration not stated)
not listed: [2] | [10]
inactive: all other assays above

O=c1[nH]oc2c1CCNC2
inactive: [4] | [5] | [6] | [7] | [8] | [1]

Nc1ccccc1C(=O)O
inactive: [2]

CN1C(=O)CCS(=O)(=O)C1c1ccc(Cl)cc1 (configuration not stated)
not listed: [2]
inactive: all other assays above

Nc1ccccc1
inactive: [2]

O=P1(N(CCCl)CCCl)NCCCO1 (configuration not stated)
not listed: [2]
inactive: all other assays above

CCN(CC)CCNC(=O)c1ccc(N)cc1
inactive: [1]

COc1ccc2c(c1OC)C(=O)O[C@H]2[C@@H]1c2cc3c(cc2CCN1C)OCO3
inactive: [5] | [6] | [7] | [8]

CCC1(C)CC(=O)NC1=O (configuration not stated)
inactive: [1]

COc1cc(OC)c(OC)cc1C=O
inactive: [2]

O=C(CCCN1CCC2(CC1)C(=O)NCN2c1ccccc1)c1ccc(F)cc1
inactive: [3] | [4] | [5] | [6] | [7] | [8]
